# In ChEMBL document CHEMBL3988442, “University of Dundee, Small-Polar-MMV Screening Library” (2021):
# The whole screen tested about 66,000 compounds, of which about 960 (1.5%) showed an effect of 50% or more. Many of the other results were omitted from the sample, so strong results are more common in it than they were.
# Test system: Trypanosoma brucei
# Assay: Trypanosoma brucei 72 hour study
# Type: functional, organism-based
# Set-up: scale not given: in the data most compounds retested in dose-response had high values
structure (smiles),measurement,setting,value
CCOCCCNCc1cc2c(C)cc(C)cc2n2c(=O)n(C)nc12,Percent Effect,"30.3 µM, […]",2.995%
CC(=O)NC1CCN(c2cc(C3CCNCC3)ccn2)CC1.Cl.Cl,Percent Effect,"30.3 µM, […]",-5.403%
Cn1cc(CN2CCOC3(CCCN(c4cccc(F)c4)C3)C2)cn1.O=C(O)C(F)(F)F.O=C(O)C(F)(F)F (stereo not given),Percent Effect,"30.3 µM, […]",-12.05%
Cc1cccc2c1cnn2CCCNC(=O)C1CC1,Percent Effect,"30.3 µM, […]",-16.1%
Cc1cccc(C2(O)CCN(Cc3ccccc3N3CCCC3)CC2)c1,Percent Effect,"30.3 µM, […]",93.6%
Cc1nc(CN2CCCC(N(C)CC3CCCC3)C2)no1 (stereo not given),Percent Effect,"30.3 µM, […]",-21.28%
CC1(C)CC(N(Cc2ccccc2)Cc2cccnc2)CC(C)(C)N1.O=C(O)CC(O)(CC(=O)O)C(=O)O,Percent Effect,"30.3 µM, […]",27.73%
CC(C)n1ccnc1C1CCCN(c2ccccn2)C1 (stereo not given),Percent Effect,"30 µM, 30.03 µM",54.17%
CN(Cc1ccco1)C1COC2(CCN(Cc3nccs3)CC2)C1.O=C(O)C(F)(F)F.O=C(O)C(F)(F)F (stereo not given),Percent Effect,"30.3 µM, […]",-7.244%
Cc1occc1C(=O)NCC(=O)N(C)CCCOc1ccccc1,Percent Effect,"30 µM, 30.03 µM",-44.45%
NCC(c1ccc(Cl)cc1)N1CCc2sccc2C1 (stereo not given),Percent Effect,"30.3 µM, […]",100.3%
Cc1cnc(CN(Cc2ccc(C#N)cc2F)C2CCN(C)C2)o1 (stereo not given),Percent Effect,"30 µM, 30.03 µM",-34.7%
O=C(O)C1CCCN1c1nc(-c2ccc(Cl)c(Cl)c2)cc(C(F)(F)F)n1 (stereo not given),Percent Effect,"30 µM, 30.03 µM",-7.275%
Cc1cc(NC(=O)N2CCOC(C(N)=O)C2)ccc1Br (stereo not given),Percent Effect,"30 µM, 30.03 µM",-3.776%
Cc1cc(NC(=O)Nc2ccc3c(ccn3CCN(C)C)c2)n(C)n1,Percent Effect,"30.3 µM, […]",55.17%
CC(=O)Nc1ccc(CCC2(NC(=O)C3CC3)CCCCC2)cn1,Percent Effect,"30.3 µM, […]",1.37%
Cl.c1ccc(-c2ccc(C3CNCCO3)nc2)cc1 (stereo not given),Percent Effect,"30 µM, 30.03 µM",-8.657%
CC(=O)Nc1cc(C2CC2)nn1-c1nc(C)c(C)c(=O)[nH]1,Percent Effect,"30 µM, 30.03 µM",-12.81%
CN1CC(=O)N(c2cccnc2)CC12CCN(C(=O)c1cccn1C)C2.O=C(O)C(F)(F)F.O=C(O)C(F)(F)F (stereo not given),Percent Effect,"30.3 µM, […]",-4.553%
Cc1ccc(-c2nnc(CN3CC(n4cc(C)cn4)C3)o2)cc1,Percent Effect,"30 µM, 30.03 µM",-4.601%
CCCS(=O)(=O)N1CCO[C@H]2[C@@H](Oc3cccnc3)CC[C@@H]21.O=C(O)C(F)(F)F,Percent Effect,"30.3 µM, […]",-3.605%
Cc1nc(C)n(C2CCCN(C(=O)c3cscn3)C2)n1 (stereo not given),Percent Effect,"30.3 µM, […]",-21.61%
O=C1CC(N(C(=O)c2csc(-c3ccccc3)n2)C2CC2)C(=O)N1 (stereo not given),Percent Effect,"30 µM, 30.03 µM",9.836%
CCO[C@@H]1CO[C@@]2(CCN(Cc3ccc4c(c3)OCO4)C2)C1.O=C(O)C(F)(F)F,Percent Effect,"30.3 µM, […]",14.48%
Cc1cccc(CN2CC3(CCN(Cc4ccoc4)CC3)OCC2=O)n1.O=C(O)C(F)(F)F.O=C(O)C(F)(F)F,Percent Effect,"30.3 µM, […]",-93.34%
CCS(=O)(=O)c1ccccc1N1CCC(NC(=O)c2ccc[nH]2)CC1,Percent Effect,"30 µM, 30.03 µM",54.24%
CCOc1ccc(C(=O)N2CCCC(c3nccn3C)C2)cc1OCC (stereo not given),Percent Effect,"30 µM, 30.03 µM",-33.07%
CC(=O)N1CCC(N2CCC(c3nc(C)cc(C)n3)C2)CC1.O=CO (stereo not given),Percent Effect,"30.3 µM, […]",-13.11%
CC[C@H](C)[C@H](N)C(=O)N1CC(=O)c2sc(NCc3ccccc3)nc2C1,Percent Effect,"30.3 µM, […]",35.54%
COc1cccc(CN2CCCCC2c2n[nH]cc2-c2cc(C)no2)c1.Cl (stereo not given),Percent Effect,"30.3 µM, […]",52.03%
O=C1CN(C(=O)c2ccc(Cl)cc2)CC(O)CN1Cc1cccs1 (stereo not given),Percent Effect,"30.3 µM, […]",99.92%
Cc1cnc(N2CCCC3(COCCN(c4nccs4)C3)C2)nc1 (stereo not given),Percent Effect,"30.3 µM, […]",-22.75%
CN(C)CC1(O)CCN(C(=O)Cc2ccc(Cl)c(Cl)c2)C1 (stereo not given),Percent Effect,"30 µM, 30.03 µM",-2.195%
COc1ccc2c(c1)c(-c1nc(C)ncc1CN)cn2C,Percent Effect,"30.3 µM, […]",-32.27%
O=C(NCC1OCCc2cn(CC3CCOCC3)nc21)c1ccsc1.O=C(O)C(F)(F)F (stereo not given),Percent Effect,"30 µM, 30.03 µM",-82.86%
COc1cccc(Nc2nc(C3CCNCC3)c3sc(C)c(C)n23)c1.Cl,Percent Effect,"30.3 µM, […]",63.57%
CCN(Cc1nc2c(cnn2C)c(=O)[nH]1)c1cc(C)cc(C)c1,Percent Effect,10 µM,-28.14%
same,Percent Effect,"30.3 µM, […]",-21.13%
N#Cc1ccc(N2CCCC3(CCN(c4cncnc4)C3=O)C2)nc1.O=C(O)C(F)(F)F (stereo not given),Percent Effect,"30.3 µM, […]",-13.65%
Cl.O=C(Nc1cc(C(F)(F)F)c[nH]c1=O)C1CCCCN1 (stereo not given),Percent Effect,"30 µM, 30.03 µM",4.306%
Cc1ccccc1NC(=O)CCNC(=O)c1ccoc1,Percent Effect,"30 µM, 30.03 µM",-20.37%
Cc1ccccc1CC(=O)NCCNc1nccc(C(F)(F)F)n1,Percent Effect,"30 µM, 30.03 µM",-20.25%
CNc1ccnc(NCCC(=O)Nc2ccccc2OC)n1,Percent Effect,"30 µM, 30.03 µM",54.56%
CNc1ccnc(NCC(=O)Nc2cc(C)ccc2OC)n1,Percent Effect,"30 µM, 30.03 µM",42.18%
CNc1ccnc(NCCC(=O)Nc2ccccc2C)n1,Percent Effect,"30 µM, 30.03 µM",51.25%
COc1ccccc1NC(=O)CCNC(=O)c1ccoc1,Percent Effect,"30 µM, 30.03 µM",-15.64%
CN(C)C(=O)[C@H]1C[C@H]2[C@H](CCN2Cc2ccc3c(c2)OCO3)O1.O=C(O)C(F)(F)F,Percent Effect,"30 µM, 30.03 µM",17.59%
Cl.N#Cc1ccc(CNCC2(c3ccccc3)CCOCC2)cc1,Percent Effect,"30.3 µM, […]",24.88%
Cc1cccc(C(=O)N2CC[C@]3(C[C@H](OCc4ccccn4)CO3)C2)c1.O=C(O)C(F)(F)F,Percent Effect,"30.3 µM, […]",-74.39%
O=C(NCc1ccccn1)[C@]12COC[C@H]1CN(Cc1ccccc1F)C2.O=C(O)C(F)(F)F.O=C(O)C(F)(F)F,Percent Effect,"30.3 µM, […]",-30.47%
Cc1nc(CN2CC3(CCN(c4ncccn4)C3)CC2=O)cs1.O=C(O)C(F)(F)F (stereo not given),Percent Effect,"30 µM, 30.03 µM",-28.21%
COCCNC(=O)CCn1ncc2c(Cl)cccc21,Percent Effect,"30.3 µM, […]",-10.63%
CN1CCN(c2ccccc2NC(=O)NCCc2ccccc2)CC1,Percent Effect,"30.3 µM, […]",100.1%
CN1CCN(c2ccccc2NC(=O)NCC[S+](C)[O-])CC1 (stereo not given),Percent Effect,"30.3 µM, […]",11.12%
CN1CCN(c2ccccc2NC(=O)NCCc2ccc(O)cc2)CC1,Percent Effect,"30.3 µM, […]",8.397%
O=C(O)C(F)(F)F.O=C1[C@@H]2CCN(Cc3ccoc3)C[C@@H]2OCCN1c1ccccc1,Percent Effect,"30 µM, 30.03 µM",19.86%
O=C1CCCN1Cc1nnc(SCc2ccc3c(c2)CCC3)o1,Percent Effect,"30 µM, 30.03 µM",47.68%
CC(C)c1cccc(CSc2nnc(CN3CCCC3=O)o2)n1,Percent Effect,"30 µM, 30.03 µM",-4.842%
CC(C)Oc1ccc(CSc2nnc(CN3CCCC3=O)o2)cc1,Percent Effect,"30 µM, 30.03 µM",72.7%
O=C(Cc1ccccn1)N1CC[C@]2(C[C@@H](Oc3ncccc3F)CO2)C1.O=C(O)C(F)(F)F.O=C(O)C(F)(F)F,Percent Effect,"30 µM, 30.03 µM",-12.46%
CN(CCCn1cnc2c(N)ncnc21)Cc1ccccc1,Percent Effect,"30 µM, 30.03 µM",-6.688%
CNC(=O)c1cc2c(nc1N(C)C)CCN(c1ncc(F)cn1)CC2.O=C(O)C(F)(F)F,Percent Effect,"30.3 µM, […]",-8.544%
OCC1CCCN1c1cc(NCCc2ccsc2)ncn1 (stereo not given),Percent Effect,"30 µM, 30.03 µM",6.798%
Cc1cc(NC(=O)NCCO)nn1-c1ccc(Cl)cc1Cl,Percent Effect,"30 µM, 30.03 µM",-0.9538%
O=C(CN1C(=O)CC2(CCCC2)C1=O)NCCc1nccs1,Percent Effect,"30 µM, 30.03 µM",-3.261%
CN(Cc1ccncc1)CC1CCCN(CCc2ccc(Cl)cc2)C1 (stereo not given),Percent Effect,"30 µM, 30.03 µM",15.49%
CN(Cc1ccccc1O)CC1CCCN(CCc2ccc(Cl)cc2)C1 (stereo not given),Percent Effect,"30 µM, 30.03 µM",6.545%
COc1ccc(CCN2CCCC(CN(C)Cc3[nH]cnc3C)C2)cc1 (stereo not given),Percent Effect,"30 µM, 30.03 µM",11.78%
Cc1nc[nH]c1CN(C)CC1CCCN(CCc2ccc(Cl)cc2)C1 (stereo not given),Percent Effect,"30 µM, 30.03 µM",61.25%
CN(Cc1cccc(O)c1)CC1CCCN(CCc2ccc(Cl)cc2)C1 (stereo not given),Percent Effect,"30 µM, 30.03 µM",55.85%
CN(Cc1cnc(N)nc1)CC1CCCN(CCc2ccc(Cl)cc2)C1 (stereo not given),Percent Effect,"30 µM, 30.03 µM",-6.233%
Cc1ccc(NC(C)(C)c2nnnn2-c2ccc(Cl)cc2)c(C)c1,Percent Effect,"30 µM, 30.03 µM",-23.29%
Cc1nc2cc(C3CCN(Cc4ccccc4F)C3)nn2c(O)c1C (stereo not given),Percent Effect,"30.3 µM, […]",14.24%
Cc1nnc([C@H]2C[C@@H]3CCN(Cc4ccc(C)o4)C[C@H]3O2)[nH]1.O=C(O)C(F)(F)F,Percent Effect,"30 µM, 30.03 µM",-11.08%
COc1cc2c(cc1CN1CCn3c(CO)nnc3C1)CCC2.O=C(O)CC(O)(CC(=O)O)C(=O)O,Percent Effect,"30.3 µM, […]",-66.2%
O=C(COC[C@H]1CC[C@H]2[C@H](CCN2c2ccccn2)O1)N1CCCC1.O=C(O)C(F)(F)F,Percent Effect,"30 µM, 30.03 µM",-34.45%
O=C(COCC1CC[C@H]2[C@H](CCN2c2ncccn2)O1)N1CCCC1.O=C(O)C(F)(F)F (stereo not given in full),Percent Effect,"30 µM, 30.03 µM",-11.45%
O=C(COC[C@H]1CC[C@H]2[C@H](CCN2c2ncccn2)O1)N1CCCC1.O=C(O)C(F)(F)F,Percent Effect,"30 µM, 30.03 µM",52.31%
O=C(CC1CC1)N1CCC2(CC1)CN(c1cccnc1)C(=O)CO2.O=C(O)C(F)(F)F,Percent Effect,"30.3 µM, […]",-59.01%
CCOc1ncccc1C(=O)N1CCC(Nc2ccc(C)nn2)CC1,Percent Effect,"30.3 µM, […]",1.842%
same,Percent Effect,"10 mM, 10 mM as filed; unlikely as a test dose",-20.5%
CN(C)S(=O)(=O)N1C[C@H]2C[C@H](C(=O)Nc3cccnc3)[C@@H](C1)O2,Percent Effect,"30.3 µM, […]",-739.2%
COc1ccc(-c2cc(C3CC3)c(C#N)c(N)n2)cc1F,Percent Effect,"30.3 µM, […]",93.34%
N#Cc1c(C2CC2)cc(-c2ccc(F)c(F)c2)nc1N,Percent Effect,"30.3 µM, […]",-90.74%
N#Cc1c(C2CC2)cc(-c2ccc(O)cc2)nc1N,Percent Effect,"30 µM, 30.03 µM",17.72%
CN(C)CCO[C@@H]1CC[C@H]2[C@H]1OCCN2C(=O)c1ccc(F)cc1.O=C(O)C(F)(F)F,Percent Effect,"30.3 µM, […]",-19.82%
CN(C)c1cc(CNC(=O)Nc2ccc(N3CCCC3)nc2)ccn1,Percent Effect,"30.3 µM, […]",18.28%
O=C(CC1CCC2(CC1)CCN(Cc1cccnc1)CC2)N1CC=CC1.O=C(O)C(F)(F)F.O=C(O)C(F)(F)F,Percent Effect,"30.3 µM, […]",-37.26%
O=C(C1CCOC1)N1CCC2(CCN(Cc3nccs3)CC2)CC1 (stereo not given),Percent Effect,"30 µM, 30.03 µM",55.49%
O=C(C1CCOC1)N1CCC2(CCN(Cc3nccs3)C2)CC1 (stereo not given),Percent Effect,"30 µM, 30.03 µM",6.218%
O=C(C1CCOCC1)N1CCC2(CCN(Cc3nccs3)CC2)CC1.O=C(O)C(F)(F)F,Percent Effect,"30 µM, 30.03 µM",11.85%
CCn1cc(C(=O)N2C[C@H]3C[C@H](Oc4ccccc4)C[C@H]3C2)cn1,Percent Effect,"30.3 µM, […]",7.287%
CS(=O)(=O)NCc1nnc2n1CCN(Cc1ccccn1)C2,Percent Effect,"30.3 µM, […]",73.82%
CS(=O)(=O)NCc1nnc2n1CCN(Cc1cccnc1)C2,Percent Effect,"30.3 µM, […]",-308.6%
CS(=O)(=O)NCc1nnc2n1CCN(Cc1ccncc1)C2,Percent Effect,"30.3 µM, […]",-346.7%
